“And” between values parts separate entries of the source, which are not always exact repeats. Equal entries are not always repeated. Records with an inconclusive call do not appear. Some compounds were tested as several samples or in several runs, with calls that do not always agree. The source made the active and inactive calls. Unless noted, calls follow the shape of the dose curve; as a rule, active = well fitted curve in the direction sought with a large enough effect in the repeat runs; inconclusive = weak or mixed curves; inactive = no such curve, though single readings can be large; an effect the other way counts as inactive or inconclusive.

From PubChem BioAssay (Tox21) come the findings set out here.

A short description of assay [1]: qHTS assay to identify small molecule antagonists of the estrogen related receptor (ERR) signaling pathway from Tox21 library - cell viability counter screen (AID 1224834). Also: nearly all actives have a fitted effect of over 30% in size. In short, it runs like this:
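Seeded ERR cells were rested 6 h at 37 C/5% CO2 before compounds, positive and negative controls or DMSO were added. Incubation continued for 17.5 h, and viability was then quantified by CellTiter-Fluor fluorescence.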
On the technique in general: qHTS replaces the single test concentration by a dilution series.

The target in assay [2] is Luciferin 4-monooxygenase (Photinus pyralis) (UniProt P08659). As to the kind of experiment: qHTS assay to identify small molecule inhibitors of firefly luciferase (AID 1224835). Also: nearly all actives have a fitted effect of over 25% in size. Also: potency is read from the fitted curve at half-maximal effect. In short, it runs like this:
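Biochemical qHTS: compounds run as interplate titrations against purified firefly enzyme, with D-luciferin and ATP each at its KM concentration. Light output recorded by CCD imaging.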

The nature of assay [3]: qHTS assay to identify small molecule agonists of the constitutive androstane receptor (CAR) signaling pathway - cell viability counter screen (AID 1224836). Also: series mostly up to about 92 µM; nearly all actives have a fitted effect of over 45% in size. In short, it runs like this: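 Fluorescence from CellTiter-Fluor indicates live cells after 23 h exposure. The human hepatoma line expresses hCAR and a CYP2B6-2.2kb reporter. Incubation medium contains 0.75 uM PK11195 (final).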

The nature of assay [4]: qHTS assay to identify small molecule antagonists of the constitutive androstane receptor (CAR) signaling pathway - cell viability counter screen (AID 1224837). Also: series mostly up to about 92 µM; nearly all actives have a fitted effect of over 45% in size. In short, it runs like this: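 To flag cytotoxic false antagonists, HepG2 hCAR/CYP2B6-2.2kb cells were treated 23 hr with 15-concentration compound series and 50 nM CITCO at 37 C/5% CO2; CellTiter-Fluor fluorescence was the measured end point.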

Assay [5] is described as follows: qHTS assay to identify small molecule antagonists of the estrogen related receptor signaling pathway with the pleiotropic PPARgamma coactivator (PGC) from Tox21 10K library - cell viability counter screen (AID 1224840; active = well fitted cell-killing curve with a large enough effect in the repeat runs, not every such curve was filed as active; also: nearly all actives have a fitted effect of over 40% in size). In short, it runs like this:
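Seeded PGC/ERR cells (2,000/well, 6 h, 37 C/5% CO2) get compound by pin tool; 17.5 h incubation at 37 C; CellTiter-Fluor added, 30 min, fluorescence measured.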

Assay [6] can be described thus: qHTS assay to identify small molecule agonists of the hypoxia (HIF-1) signaling pathway - cell viability counter screen (AID 1224844; calls by dose curve; also: nearly all actives have a fitted effect of over 50% in size). In short, it runs like this: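 HRE-bla ME-180; 0.5% dFBS; cpd 17 h, 37C, 5% CO2; CellTiter-Glo lum., 30 min RT, post-FRET read, same wells.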
Assay [7] can be described thus: qHTS assay to identify small molecule agonists of H2AX (AID 1224845; active = well fitted activation curve with a large enough effect in the signal ratio in the repeat runs, not every such curve was filed as active; the % refers to the signal ratio). In short, it runs like this: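 Wild-type CHO-K1 cells, plated overnight, exposed 3hr at 37C to 15 concentrations (0.76% DMSO final). Lysed, then HTRF anti-pH2AX (S139) cryptate and anti-H2AX-d2 antibodies, 24 hr room temperature; 665/620 nm emission read.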
Assay [8] is described as follows: qHTS assay to identify small molecule agonists of the hypoxia (HIF-1) signaling pathway (AID 1224846; active = well fitted activation curve with a large enough effect in the signal ratio in the repeat runs, not every such curve was filed as active; the % refers to the signal ratio). In short, it runs like this:
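Reporter induction in HRE-bla ME-180 cells is taken as agonism: cells sit 5 hrs after plating, receive compounds or DMSO only, incubate 17 hrs at 37C under 5% CO2, and are loaded with CCF4-AM for beta-lactamase FRET measurement.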

Assay [9] in a line: qHTS RealTime-Glo MT Cell Viability Assay in HEK293 cells - 32 hour (AID 1224868). Also: top concentration of the series differs between compounds; nearly all actives have a fitted effect of over 50% in size. In short, it runs like this: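 Quantitative high-throughput screen of the Tox21 10K library in HEK293: cells and RealTime-Glo reagents plated together, compound added at 5 h, luminescence monitored through 40 h at 37 C.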
Assay [10] is described as follows: A CellTox Green Cytotoxicity Assay to monitor cytotoxicity in HEK293 cells - 0 hour (AID 1224869). Also: nearly all actives have a fitted effect of over 50% in size. In short, it runs like this: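 Tox21 screen in HEK293: membrane-impermeant cyanine dye fluoresces on binding dead-cell DNA; compound pinned 5 h post-seeding, plates held at 37 C, signal read repeatedly through 40 h.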
Assay [11] has as its target Nuclear receptor subfamily 1 group I member 3 (Homo sapiens) (UniProt Q14994). The assay can be described thus: qHTS assay to identify small molecule antagonists of the constitutive androstane receptor (CAR) signaling pathway (AID 1224838).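 Also: HepG2 cells stably expressing hCAR with CYP2B6 luciferase reporter stimulated by CITCO; nearly all actives have a fitted effect of over 40% in size.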 In short, it runs like this: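 Human hepatoma HepG2 cells expressing hCAR and a CYP2B6 promoter (2.2 kb) luciferase construct; compound titration (15 points) with 50 nM CITCO final, 24 h at 37 C/5% CO2; luminescence via ONE-Glo after 30 min at room temperature.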

For assay [12] the target is unchanged. As to the kind of experiment: qHTS assay to identify small molecule agonists of the constitutive androstane receptor (CAR) signaling pathway (AID 1224839). Also: nearly all actives have a fitted effect of over 15% in size. Also: potency is read from the fitted curve at half-maximal effect.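 As to activation: HepG2 cells stably carrying human CAR and a CYP2B6 luciferase reporter; series mostly up to about 92 µM.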 In short, it runs like this: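 Stable hCAR/CYP2B6-2.2kb HepG2 line in DMEM with 10% FBS; compounds (15 concentrations) and 0.75 uM PK11195 final, 24 h at 37 C/5% CO2, then ONE-Glo luminescence after 30 min.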

Assay [13] is described as follows: qHTS assay to identify small molecule antagonists of the estrogen related receptor signaling pathway with the pleiotropic PPARgamma coactivator (PGC) from Tox21 10K library (AID 1224841; call rule not given here; also: series mostly up to about 92 µM; actives are mostly falling curves and most rising ones were filed inactive; nearly all actives have a fitted effect of over 50% in size). In short, it runs like this: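 Test chemicals dissolved in DMSO were applied to pre-incubated (6 h) PGC/ERR cells at 2,000 cells/well for an 18 h, 37 C treatment; reporter luminescence was then read using One-Glo.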

Assay [14] can be described thus: qHTS assay to identify small molecule agonists of the estrogen related receptor signaling pathway with the pleiotropic PPARgamma coactivator (PGC) from Tox21 10K library (AID 1224842). Also: nearly all actives have a fitted effect of over 15% in size. In short, it runs like this:
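PGC/ERR reporter cell line, 2,000 cells per well, incubated 6 h at 37 C before 23 nL compound in DMSO was added. After 18 h at 37 C, One-Glo luminescence read following 30 min at room temperature.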

Assay [15] is described as follows: qHTS assay to identify small molecule antagonists of the estrogen related receptor (ERR) signaling pathway from Tox21 library (AID 1224848). Also: nearly all actives have a fitted effect of over 50% in size. In short, it runs like this: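 Compounds dissolved in DMSO are pin-transferred onto ERR reporter cells (2,000 per well) that have settled for 6 h at 37 C. Plates then incubate 18 h at 37 C before ONE-Glo luciferase reagent and a luminescence read 30 min later.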

Assay [16] in a line: qHTS assay to identify small molecule agonists of the estrogen related receptor (ERR) signaling pathway from Tox21 library (AID 1224849; calls by dose curve; also: nearly all actives have a fitted effect of over 15% in size). In short, it runs like this: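 Tox21 compounds tested for ERR agonism in an NTP reporter cell line: 18 h treatment at 37 C, then ONE-Glo luminescence.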
The nature of assay [17]: qHTS RealTime-Glo MT Cell Viability Assay in HepG2 cells - 24 hour (AID 1224867). Also: nearly all actives have a fitted effect of over 50% in size. In short, it runs like this:
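Compound treatment began 5 h after plating HepG2 cells (600/well) with NanoLuc luciferase and prosubstrate. Plates stayed at 37 C for 40 h; luminescence was captured at six time points, 0 h through 40 h.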

Assay [18] can be described thus: qHTS assay to identify small molecule agonists of H2AX - cell viability counter screen (AID 1224847; calls by dose curve; also: top concentration of the series differs between compounds; nearly all actives have a fitted effect of over 30% in size). In short, it runs like this: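 Viability of CHO-K1 (wild type) cells after 3 hr compound exposure was measured by CellTiter-Glo luminescence.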
Assay [19] addresses Thyrotropin receptor (Homo sapiens) (UniProt P16473). The assay can be described thus: qHTS assay to identify small molecule agonists of the thyroid stimulating hormone receptor (TSHR) signaling pathway (AID 1224843; calls by dose curve; also: nearly all actives have a fitted effect of over 45% in size). In short, it runs like this:
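HEK293/TSHR, 800 cells/well; cpd 30 min RT; add cAMP-d2 + anti-cAMP-cryptate, 1 h RT; fluorescence read on plate reader. 15-pt titration, n=3.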

Nuclear receptor subfamily 1 group I member 3 (Homo sapiens), sequence (Q14994 whole entry, looked up): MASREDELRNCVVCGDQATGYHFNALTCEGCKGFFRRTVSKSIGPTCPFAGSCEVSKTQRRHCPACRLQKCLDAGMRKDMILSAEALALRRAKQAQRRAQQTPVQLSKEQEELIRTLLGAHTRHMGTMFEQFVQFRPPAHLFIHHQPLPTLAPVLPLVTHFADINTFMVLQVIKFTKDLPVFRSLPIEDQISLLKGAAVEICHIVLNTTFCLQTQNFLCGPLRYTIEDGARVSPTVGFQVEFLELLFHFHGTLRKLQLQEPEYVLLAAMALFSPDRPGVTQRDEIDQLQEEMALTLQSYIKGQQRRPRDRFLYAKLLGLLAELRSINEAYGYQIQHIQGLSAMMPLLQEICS
Luciferin 4-monooxygenase (Photinus pyralis), sequence (P08659 whole entry, looked up): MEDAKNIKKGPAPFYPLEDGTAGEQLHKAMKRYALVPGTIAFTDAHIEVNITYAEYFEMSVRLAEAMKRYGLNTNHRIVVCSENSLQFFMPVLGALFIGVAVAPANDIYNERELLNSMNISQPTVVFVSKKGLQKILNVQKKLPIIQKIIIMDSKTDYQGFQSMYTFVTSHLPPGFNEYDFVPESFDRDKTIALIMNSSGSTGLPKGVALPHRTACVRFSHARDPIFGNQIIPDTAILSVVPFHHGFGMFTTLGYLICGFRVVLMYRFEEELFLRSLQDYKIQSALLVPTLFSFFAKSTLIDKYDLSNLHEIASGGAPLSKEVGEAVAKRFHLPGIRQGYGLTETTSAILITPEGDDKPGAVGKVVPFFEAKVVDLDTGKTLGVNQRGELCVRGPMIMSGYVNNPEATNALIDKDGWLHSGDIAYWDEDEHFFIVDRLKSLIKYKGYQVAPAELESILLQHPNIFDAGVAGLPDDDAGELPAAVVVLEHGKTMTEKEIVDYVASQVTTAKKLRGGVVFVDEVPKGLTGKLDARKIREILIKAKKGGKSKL
Thyrotropin receptor (Homo sapiens), sequence (P16473 whole entry, looked up): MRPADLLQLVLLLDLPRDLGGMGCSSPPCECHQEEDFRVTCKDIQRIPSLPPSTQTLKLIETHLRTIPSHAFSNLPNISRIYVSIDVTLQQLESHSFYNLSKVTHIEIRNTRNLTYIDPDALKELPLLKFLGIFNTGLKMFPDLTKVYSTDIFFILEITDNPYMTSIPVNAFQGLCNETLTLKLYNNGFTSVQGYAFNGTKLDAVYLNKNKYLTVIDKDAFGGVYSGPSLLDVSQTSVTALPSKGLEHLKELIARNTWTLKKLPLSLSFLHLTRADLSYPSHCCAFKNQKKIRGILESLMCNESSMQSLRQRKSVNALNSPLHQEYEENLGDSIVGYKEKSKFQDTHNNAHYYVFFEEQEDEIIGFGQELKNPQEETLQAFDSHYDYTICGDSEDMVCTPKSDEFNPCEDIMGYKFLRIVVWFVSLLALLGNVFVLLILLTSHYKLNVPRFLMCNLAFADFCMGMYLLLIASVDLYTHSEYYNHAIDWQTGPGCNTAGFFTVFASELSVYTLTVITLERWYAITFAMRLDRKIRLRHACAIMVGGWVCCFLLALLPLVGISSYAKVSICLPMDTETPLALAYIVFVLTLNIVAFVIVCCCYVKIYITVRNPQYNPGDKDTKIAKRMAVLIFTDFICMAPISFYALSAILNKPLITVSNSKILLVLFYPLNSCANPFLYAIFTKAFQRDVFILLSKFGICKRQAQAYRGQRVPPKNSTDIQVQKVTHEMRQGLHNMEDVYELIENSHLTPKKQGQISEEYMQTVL

In the case of `Clc1ccccn1`, the Potency entry in assay [1], in [2], in assay [3], in assay [4], in assay [5] and in assay [9] was “inactive” in each case. Further, the compound was classed as inactive in [6], in assay [7], in assay [8] and in assay [10].
For `COc1ccc(OC)cc1`, the Potency entry in [2], in [3], in [4], in [12], in [5] and in assay [13] was “inactive” throughout. For the same compound, the Potency entry in assay [17] and in assay [9] was “inactive” each time. The outcome in assay [11], in [14], in assay [6], in [7], in assay [8] and in [15] was inactive. In addition, the compound was called inactive in assay [16] and in assay [10].
For `Cc1ccc(C(C)C)c(O)c1`, the Potency entry in [1], in assay [2], in [3], in assay [5], in [13] and in assay [17] was “inactive” in each case. For the same compound, in assay [9], the Potency entry was “inactive”. The result in assay [11], in assay [14], in assay [6], in assay [7], in assay [8] and in [18] was inactive. Besides, the result in [15], in assay [16] and in [10] was inactive.
`CC(=O)OCc1ccccc1`: the Potency entry in [1], in [2], in assay [3], in assay [4], in assay [5] and in [17] was “inactive” each time. Further, the Potency entry in assay [9] was “inactive”. The result in assay [6], in assay [7], in assay [8] and in assay [10] was inactive.
Take `CCCCOC(=O)c1ccc(N)cc1`: the Potency result in assay [1], in assay [3], in [5], in assay [17] and in [9] was “inactive” throughout. Besides, the Potency result was “inactive and 34.7 µM (active)” in assay [2]; 23.7 µM (active) in assay [12]. Besides, the outcome in assay [11], in assay [6], in assay [7], in [18] and in assay [10] was inactive.
For `CNC(=O)Oc1ccc2c(c1)[C@]1(C)CCN(C)[C@@H]1N2C`, the Potency entry in assay [1], in [2], in assay [3], in assay [12], in assay [5] and in [9] was “inactive” each time. Besides, the compound was called inactive in [11], in [6], in [7] and in assay [10].
Consider `C[Si]1(C)O[Si](C)(C)O[Si](C)(C)O[Si](C)(C)O1`, for which the Potency entry in assay [1], in assay [2], in assay [3], in assay [12], in assay [5] and in assay [17] was “inactive” in each case. In addition, the Potency result in [9] is “inactive”. Moreover, the compound was classed as inactive in assay [11], in assay [6], in assay [7], in assay [8] and in assay [10].
Consider `CC1(C)OC[C@@H]2O[C@@]3(C(=O)O)OC(C)(C)O[C@H]3[C@@H]2O1`, for which the Potency result in assay [1], in [2], in assay [3], in assay [12], in [5] and in [9] was “inactive” throughout. The compound was called inactive in [11], in assay [6], in [7], in assay [8], in assay [18] and in [10].
`COCCCN`: the Potency entry in assay [1], in [2], in assay [3], in assay [12], in assay [5] and in [9] was “inactive” each time. The result in assay [11], in assay [19], in assay [6], in assay [7], in assay [8] and in assay [18] was inactive. In [10], the compound was classed as inactive.
As to `CCCCC(C=O)CC` (centres undefined), the Potency entry in assay [1], in [2], in assay [3], in assay [12], in assay [5] and in [17] was “inactive” each time. The Potency result in assay [9] was “inactive”. The compound was called inactive in assay [11], in assay [6], in assay [7], in assay [8], in assay [18] and in assay [10].
Consider `NC(=S)NNC(N)=S`, for which the Potency entry in assay [1], in assay [2], in [3], in assay [5] and in assay [9] was “inactive” throughout. The compound was called inactive in assay [6], in assay [7], in assay [8] and in assay [10].
